Test results from PubChem BioAssay (Tox21).
“And” between values parts separate entries of the source, which are not always exact repeats. Equal values may be shown once. The source made the active and inactive calls. Unless noted, the call rests on the fitted dose curve; in most records, active means well fitted curve in the direction sought with a large enough effect in the repeat runs; inconclusive means weak or mixed curves; inactive means no such curve, though single readings can be large; an effect the other way counts as inactive or inconclusive.

Columns and labels:
[1] = qHTS assay to identify small molecule antagonists of the glucocorticoid receptor (GR) signaling pathway - cell viability counter screen (AID 720693); conditions: GR-bla HeLa viability, CellTiter-Glo luminescence, 18 h, with 5 nM dexamethasone present; series mostly up to 58.5 µM; further: nearly all actives have a fitted effect of over 55% in size; further: potency means the concentration at half of the fitted maximal effect
[2] = qHTS assay to identify small molecule antagonists of the androgen receptor (AR) signaling pathway - cell viability counter screen (AID 743033; further: nearly all actives have a fitted effect of over 45% in size); conditions: AR-bla HEK293 viability, CellTiter-Glo luminescence, 16 h; series mostly up to 58.5 µM
[3] = qHTS assay to identify small molecule antagonists of the androgen receptor (AR) signaling pathway using the MDA cell line - cell viability counter screen (AID 743041; further: nearly all actives have a fitted effect of over 45% in size; further: potency means the concentration at half of the fitted maximal effect); conditions: MDA-kb2 viability, CellTiter-Fluor, 16 h, cells co-treated with R1881 androgen agonist; series mostly up to 70.3 µM
Method in brief: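 MDA-kb2 AR-luc cells (MMTV-luciferase, AR/GR responsive) treated with compounds plus R1881 agonist for 16 h at 37C. CellTiter-Fluor added at 15.5 h; fluorescence read after 30 min in the same wells.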

[4] = qHTS assay to identify small molecule antagonists of the thyroid receptor (TR) signaling pathway - cell viability counter screen (AID 743064); conditions: GH3.TRE-Luc viability, CellTiter-Fluor, 24 h; series mostly up to 70.3 µM; further: nearly all actives have a fitted effect of over 50% in size; further: potency means the concentration at half of the fitted maximal effect
Method in brief: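 Same-well viability check: GH3.TRE-Luc cells stimulated with 1 nM T3 alongside test compound for 23.5 h, followed by CellTiter-Fluor fluorescence.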

[5] = system: thyroid hormone receptor (rat, GH3 cells); assay: qHTS assay to identify small molecule agonists of the thyroid receptor (TR) signaling pathway (AID 743066; calls by dose curve); conditions: GH3.TRE-Luc cells, TR agonist luciferase, 24 h; series mostly up to 83.9 µM
[6] = target: Estrogen receptor (Homo sapiens) (UniProt P03372); assay: qHTS assay to identify small molecule antagonists of the estrogen receptor alpha (ER-alpha) signaling pathway (AID 743069; active means well fitted curve in the direction sought with a large enough effect in the signal ratio in the repeat runs, not every such curve was filed as active; inconclusive means weak or mixed curves, or effect the other way; inactive means no such curve, though single readings can be large or run the other way; the % refers to the signal ratio; further: potency means the concentration at half of the fitted maximal effect); conditions: HEK293 ER-alpha-UAS-bla, beta-lactamase ratio, antagonist mode; series mostly up to 69.4 µM
Estrogen receptor (Homo sapiens), sequence (P03372 whole entry, looked up): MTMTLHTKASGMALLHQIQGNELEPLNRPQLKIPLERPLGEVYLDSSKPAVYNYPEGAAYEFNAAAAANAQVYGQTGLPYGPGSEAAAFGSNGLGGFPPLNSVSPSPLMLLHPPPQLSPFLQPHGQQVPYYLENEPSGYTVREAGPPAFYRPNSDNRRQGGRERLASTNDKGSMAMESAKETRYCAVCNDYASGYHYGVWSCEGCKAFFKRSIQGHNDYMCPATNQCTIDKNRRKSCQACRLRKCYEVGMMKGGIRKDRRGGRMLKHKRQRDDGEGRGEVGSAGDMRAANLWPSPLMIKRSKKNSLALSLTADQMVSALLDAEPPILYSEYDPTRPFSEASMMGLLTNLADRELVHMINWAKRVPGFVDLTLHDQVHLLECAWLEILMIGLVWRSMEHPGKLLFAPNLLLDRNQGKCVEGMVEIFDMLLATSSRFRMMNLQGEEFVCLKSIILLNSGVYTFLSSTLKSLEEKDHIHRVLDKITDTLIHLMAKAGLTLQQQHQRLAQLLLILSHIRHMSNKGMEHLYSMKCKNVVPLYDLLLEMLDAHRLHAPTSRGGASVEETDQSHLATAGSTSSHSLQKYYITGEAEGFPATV
Method in brief: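 HEK293 ER-alpha-UAS-bla GripTite cells, held overnight in 2% charcoal-stripped FBS, 5,000 cells/well, preincubated 4 h, then compound plus 17beta-estradiol for 18 h at 37C. Beta-lactamase read by LiveBLAzer B/G FRET substrate, 2 h at room temperature.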

[7] = qHTS assay to identify small molecule antagonists of the estrogen receptor alpha (ER-alpha) signaling pathway - cell viability counter screen (AID 743074; calls by dose curve;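 further: HEK293 cells carrying ER-alpha-UAS-bla reporter stimulated with 17beta-estradiol; nearly all actives have a fitted effect of over 45% in size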; further: potency means the concentration at half of the fitted maximal effect); conditions: ERalpha-bla HEK293 viability, CellTiter-Glo luminescence, 18 h; series mostly up to 69.4 µM
[8] = target: Estrogen receptor (Homo sapiens) (UniProt P03372); assay: qHTS assay to identify small molecule agonists of the estrogen receptor alpha (ER-alpha) signaling pathway using the BG1 cell line (AID 743079); conditions: BG1Luc4E2 cells, ERE-luciferase agonist, 22 h; series mostly up to 70.3 µM; further: nearly all actives have a fitted effect of over 20% in size; further: potency means the concentration at half of the fitted maximal effect
[9] = qHTS assay to identify small molecule antagonists of the estrogen receptor alpha (ER-alpha) signaling pathway using the BG1 cell line (AID 743080; calls by dose curve;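 further: BG1 cells stimulated with 17beta-estradiol alongside compound; nearly all actives have a fitted effect of over 25% in size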); conditions: BG1Luc4E2 ERE-luciferase antagonist mode, luminescence; series mostly up to 70.3 µM
Method in brief: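 BG1Luc4E2, endogenous ER-alpha, 4xERE-luc; 5 d charcoal-stripped FBS, phenol red free; 24 h plating; cpd + 17beta-estradiol 21.5 h, 37 C/5% CO2; CellTiter-Fluor viability 30 min, then ONE-Glo luciferase 30 min RT.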

[10] = qHTS assay to identify small molecule antagonists of the estrogen receptor alpha (ER-alpha) signaling pathway using the BG1 cell line - cell viability counter screen (AID 743081); conditions: BG1Luc4E2 viability, CellTiter-Fluor, 22 h; series mostly up to 70.3 µM;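 further: compound given together with 17beta-estradiol as the ER stimulus; nearly all actives have a fitted effect of over 45% in size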; further: potency means the concentration at half of the fitted maximal effect
Aromatase (Homo sapiens) = Aromatase (Homo sapiens) (UniProt P11511); assay: qHTS assay to identify aromatase inhibitors (AID 743083); conditions: MCF-7 aro ERE, testosterone-driven ERE luciferase, 24 h; series mostly up to 70.3 µM; further: nearly all actives have a fitted effect of over 55% in size; further: potency means the concentration at half of the fitted maximal effect
Aromatase (Homo sapiens), sequence (P11511 whole entry, looked up): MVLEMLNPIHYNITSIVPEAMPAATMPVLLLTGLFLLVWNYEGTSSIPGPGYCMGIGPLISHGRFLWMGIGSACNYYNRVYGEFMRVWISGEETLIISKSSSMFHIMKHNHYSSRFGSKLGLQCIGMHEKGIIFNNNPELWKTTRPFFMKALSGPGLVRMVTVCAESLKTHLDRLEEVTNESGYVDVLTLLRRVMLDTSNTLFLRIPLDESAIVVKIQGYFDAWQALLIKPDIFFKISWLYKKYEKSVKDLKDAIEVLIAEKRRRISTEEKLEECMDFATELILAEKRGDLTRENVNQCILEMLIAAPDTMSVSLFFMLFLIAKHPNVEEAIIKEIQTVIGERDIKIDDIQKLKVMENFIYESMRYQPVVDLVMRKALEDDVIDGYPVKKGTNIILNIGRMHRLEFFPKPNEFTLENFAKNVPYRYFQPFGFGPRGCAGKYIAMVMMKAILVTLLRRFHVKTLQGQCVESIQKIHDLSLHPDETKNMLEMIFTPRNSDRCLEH

[11] = qHTS assay for identifying genotoxic compounds that show differential cytotoxicity against isogenic chicken DT40 cell lines with known DNA damage response pathways - wild type cell line (AID 743012); conditions: DT40 wild type chicken cells viability, CellTiter-Glo, 40 h; series mostly up to 68.4 µM; further: potency means the concentration at half of the fitted maximal effect; nearly all actives have a fitted effect of over 60% in size
Method in brief: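 Wild-type DT40 cells (300/well) exposed to compounds for 40 hours at 37 C/5% CO2. Viability read by CellTiter-Glo luminescence after 30 min at room temperature.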

[12] = qHTS assay for identifying genotoxic compounds that show differential cytotoxicity against isogenic chicken DT40 cell lines with known DNA damage response pathways - Rev3 mutant cell line (AID 743014); conditions: chicken DT40 Rev3-/- viability, CellTiter-Glo, 40 h; series mostly up to 68.4 µM; further: potency means the concentration at half of the fitted maximal effect; nearly all actives have a fitted effect of over 55% in size
[13] = qHTS assay for identifying genotoxic compounds that show differential cytotoxicity against isogenic chicken DT40 cell lines with known DNA damage response pathways - Rad54/Ku70 mutant cell line (AID 743015); conditions: DT40 Rad54/Ku70 mutant viability, CellTiter-Glo, 40 h; series mostly up to 66.8 µM; further: potency means the concentration at half of the fitted maximal effect; nearly all actives have a fitted effect of over 60% in size
[14] = target: Estrogen receptor (Homo sapiens) (UniProt P03372); assay: qHTS assay to identify small molecule agonists of the estrogen receptor alpha (ER-alpha) signaling pathway (AID 743075; calls by dose curve; further: potency means the concentration at half of the fitted maximal effect); conditions: HEK293 ER-alpha-UAS-bla, beta-lactamase FRET ratio, 18 h; series mostly up to 70.1 µM
[15] = target: Androgen receptor (Homo sapiens) (UniProt P10275); assay: qHTS assay to identify small molecule agonists of the androgen receptor (AR) signaling pathway using the MDA cell line (AID 743040; further: nearly all actives have a fitted effect of over 20% in size); conditions: MDA-kb2 AR-luc cells, MMTV luciferase, 16 h, stronger effect = higher value; series mostly up to 70.3 µM
Androgen receptor (Homo sapiens), sequence (P10275 whole entry, looked up): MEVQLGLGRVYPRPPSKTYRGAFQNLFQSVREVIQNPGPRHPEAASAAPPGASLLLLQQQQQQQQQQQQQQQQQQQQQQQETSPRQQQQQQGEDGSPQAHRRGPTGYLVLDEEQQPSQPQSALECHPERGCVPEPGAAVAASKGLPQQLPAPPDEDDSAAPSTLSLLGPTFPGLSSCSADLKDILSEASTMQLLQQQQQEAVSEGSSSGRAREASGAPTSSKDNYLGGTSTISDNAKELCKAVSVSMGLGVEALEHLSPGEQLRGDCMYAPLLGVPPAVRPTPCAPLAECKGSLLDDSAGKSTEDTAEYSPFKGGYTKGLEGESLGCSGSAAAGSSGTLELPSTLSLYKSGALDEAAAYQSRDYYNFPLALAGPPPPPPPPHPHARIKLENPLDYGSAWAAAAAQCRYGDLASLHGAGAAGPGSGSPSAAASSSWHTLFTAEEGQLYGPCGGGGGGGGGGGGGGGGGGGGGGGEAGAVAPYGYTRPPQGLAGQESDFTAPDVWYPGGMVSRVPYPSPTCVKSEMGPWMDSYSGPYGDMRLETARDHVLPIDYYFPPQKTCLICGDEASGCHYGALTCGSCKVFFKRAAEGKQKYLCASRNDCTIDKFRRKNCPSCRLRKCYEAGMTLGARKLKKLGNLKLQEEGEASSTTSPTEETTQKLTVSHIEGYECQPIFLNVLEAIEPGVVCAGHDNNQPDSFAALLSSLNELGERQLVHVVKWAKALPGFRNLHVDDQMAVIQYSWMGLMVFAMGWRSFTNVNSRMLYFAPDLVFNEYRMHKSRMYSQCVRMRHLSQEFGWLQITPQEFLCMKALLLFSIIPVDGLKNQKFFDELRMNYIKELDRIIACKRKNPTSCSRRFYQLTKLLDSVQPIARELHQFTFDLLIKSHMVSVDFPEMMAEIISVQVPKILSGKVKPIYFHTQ
Method in brief: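 MDA-kb2 breast carcinoma cells carrying MMTV-luciferase (responsive to AR and GR), plated 5 h then treated 16 h with compounds at 37C, 0% CO2. Read-out was ONE-Glo luminescence after 30 min at room temperature.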

[16] = target: Androgen receptor (Homo sapiens) (UniProt P10275); assay: qHTS assay to identify small molecule antagonists of the androgen receptor (AR) signaling pathway using the MDA cell line (AID 743042; further: nearly all actives have a fitted effect of over 55% in size); conditions: MDA-kb2 AR-luc, MMTV luciferase, R1881 antagonist, 16 h; series mostly up to 70.3 µM
Method in brief: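 MDA-kb2 breast carcinoma cells carrying MMTV-luciferase (AR/GR responsive) were co-treated with compounds and the agonist R1881 for 16 h at 37C. Inhibition read as ONE-Glo luminescence; CellTiter-Fluor fluorescence measured in parallel for cytotoxicity.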

[17] = qHTS assay to identify small molecule antagonists of the thyroid receptor (TR) signaling pathway (AID 743065); conditions: GH3.TRE-Luc, T3-stimulated luciferase inhibition, 23.5 h; series mostly up to 70.3 µM; further: nearly all actives have a fitted effect of over 55% in size; further: potency means the concentration at half of the fitted maximal effect
Method in brief: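 GH3.TRE-Luc rat pituitary cells (two TREs driving luciferase) were dosed with compound, then stimulated with 1 nM T3 (final) for 23.5 h at 37 C. ONE-Glo luminescence was the read-out, with CellTiter-Fluor fluorescence as the cytotoxicity counter-screen.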

[18] = target: Androgen receptor (Homo sapiens) (UniProt P10275); assay: qHTS assay to identify small molecule antagonists of the androgen receptor (AR) signaling pathway (AID 743035; active means well fitted inhibition curve with a large enough effect in the signal ratio in the repeat runs, not every such curve was filed as active; inconclusive means weak or mixed curves, or effect the other way; inactive means no such curve, though single readings can be large or run the other way; the % refers to the signal ratio); conditions: HEK293 AR-UAS-bla, R1881-stimulated, beta-lactamase FRET, 16 h; series mostly up to 58.5 µM
Method in brief: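 HEK293 cells stably carrying UAS-beta-lactamase reporter, 2,000/well, given compounds plus R1881 agonist and incubated 16 h at 37C. LiveBLAzer B/G FRET substrate then added for 2 h at room temperature before fluorescence reading.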

Measured: Potency

S=c1nccc[nH]1
inactive: [1] | [2] | [3] | [4] | [5] | [6] | [7] | [9] | [10] | Aromatase (Homo sapiens)
active: [8] 30.7 µM

O=C1c2ccccc2C(=O)N1SC1CCCCC1
inactive: [5] | [14] | [8] | [9] | [10]
active: [11] 15.3 µM and 5.45 µM | [12] 6.85 µM and 5.45 µM | [13] 17.2 µM and 4.33 µM | [4] 30.6 µM and 21.7 µM | Aromatase (Homo sapiens) 43.2 µM

CC(C)=CCC1=C(O)c2ccccc2C(=O)C1=O
inactive: [15] | [16] | [5] | Aromatase (Homo sapiens)
active: [12] 48.3 µM | [13] 60.8 µM | [10] 54.2 µM

CCC(CC)(CC(=O)Nc1cccc(/C=C/c2nc(C3CCC3)cs2)c1)C(=O)O
not listed: [2] | [6] | [11] | [12] | [13] | [15] | [16] | [18]
inactive: all other assays above

COC(=O)C1=C(C)NC(C)=C(C(=O)OCCN2CCN(C(c3ccccc3)c3ccccc3)CC2)C1c1cccc([N+](=O)[O-])c1 (stereo not drawn)
active: [11] 5.31 µM | [12] 8.41 µM | [13] 6.68 µM | [4] 8.41 µM | [17] 6.68 µM | [6] 8.49 µM [inconclusive] | [10] 3.76 µM | Aromatase (Homo sapiens) 13.3 µM
inactive: [5] | [7] | [14]

CC(C)(C)C1CCC(=O)CC1
inactive: [1] | [2] | [4] | [6] | [7] | [14] | [8] | [9] | [10] | Aromatase (Homo sapiens)

CC(C)(C)c1csc(-c2cc3cc(OCc4ccccc4CC(=O)O)ccc3o2)n1
inactive: [5] | [14] | [10]
active: [1] 49 µM | [13] 61.1 µM | [4] 54.5 µM | [17] 61.1 µM | [7] 24.5 µM

C=CC(=O)OCCOC(=O)C=C
inactive: [18] | [15] | [3] | [16] | [5] | [7] | [10]
active: [11] 7.7 µM | [12] 7.7 µM | [13] 10.9 µM | [4] 61.1 µM | [17] 38.6 µM | [14] 17.4 µM [inconclusive] | [8] 1.72 µM

CCO[C@@H]1O[C@H](C(COCc2ccccc2)OCc2ccccc2)[C@H](OCc2ccccc2)[C@H]1O (stereo partly drawn)
active: [13] 14.3 µM
inactive: [1] | [2] | [3] | [4] | [7] | [10] | Aromatase (Homo sapiens)

CCN(CC)C(=O)c1cc(S(=O)(=O)Cc2ccccc2)c(N2CCC(c3ccccc3)CC2)cc1N(CC)CCN(C)C
inactive: [5] | [14] | [8] | [9]
active: [11] 5.96 µM and 17 µM | [12] 11.9 µM and 13.5 µM | [13] 10.6 µM and 17 µM | [4] 3.35 µM and 4.28 µM | [17] 4.22 µM and 4.8 µM

Oc1ccccc1O
active: [11] 24.6 µM and 30.6 µM | [12] 19.6 µM and 54.5 µM | [13] 12.3 µM and 27.3 µM | [4] 17.4 µM and 15.4 µM | [17] 43.8 µM and 43.3 µM | Aromatase (Homo sapiens) 27.6 µM
inactive: [2] | [5] | [10]

O=[N+]([O-])c1ccc(O)cc1C(F)(F)F
active: [11] 27.3 µM | [12] 27.3 µM | [13] 21.7 µM | [3] 61.1 µM | [4] 54.5 µM
